High-throughput results deposited in PubChem BioAssay by National Center for Advancing Translational Sciences (NCATS).
Pf Dd2 inh – Plasmodium falciparum Dd2 growth inhibition. P. falciparum Dd2 growth, SYBR Green, 72 h. 4.3% of 120,000 active. Potency, µM (series often up to 28.9 µM), most hits filed as inhibitors. AID 1347417; active = well fitted inhibition curve with a large enough effect; note: nearly all actives have a fitted effect of over 65% in size
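Infected erythrocytes (Dd2, 0.3% parasitemia, 2.5% hematocrit final) are added to compound in RPMI-1640/Albumax II medium, grown 72 h at 37C in low oxygen, then lysed with saponin/Triton-X containing SYBR Green and read by fluorescence.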
A number is an active result; ! = not active in a repeat; [ ] = remark or other dose. The full list was thinned out, with hits kept by preference.

What do the screens show for `O=C1c2c(-c3nc(-c4ccsc4)no3)nnn2CCN1Cc1cc(F)cc(F)c1`?
Pf Dd2 inh: inactive

Results for O=C(C[C@@H]1O[C@H](CNCc2ccc(F)cc2)[C@@H](O)[C@H]1O)NCc1ccc(F)cc1 ?
Pf Dd2 inh: inactive

How did Cc1cccnc1CN(C)c1cc(C2CC(O)C2)ncn1 (configuration not stated) do in these assays?
Pf Dd2 inh: inactive

What do the screens show for `CCc1ccc(CSc2nc(-c3ccc(OC)cc3)nc3c2Cc2c(CO)cnc(C)c2O3)cc1`?
Pf Dd2 inh: inactive

What do the screens show for `CCc1ccccc1NC(=O)Cn1c(C)cc2nc3n(c(=O)c21)CCCCC3`?
Pf Dd2 inh: inactive

What do the screens show for `O=S(=O)(c1cccc(Cl)c1)c1nnn2c1nc(NC1CCCC1)c1sccc12`?
Pf Dd2 inh: 13µM

How did Cc1ccc(NC(=O)Cn2ccn3nc(-c4ccccc4)c(CO)c3c2=O)cc1Cl do in these assays?
Pf Dd2 inh: inactive

How did CCOC(=O)C1CCCN(C(=O)CC(c2ccc3c(c2)OCO3)c2cn(CC)c3ccccc23)C1 (configuration not stated) do in these assays?
Pf Dd2 inh: 7.08µM

What do the screens show for `O=C(Nc1cccc(NC(=O)c2ccccc2F)c1)c1ccccc1`?
Pf Dd2 inh: inactive

Results for CCOC(=O)COc1ccc(C2C(C(=O)OC)=C(C)NC3=C2C(=O)c2ccccc23)cc1Cl (configuration not stated) ?
Pf Dd2 inh: inactive

What do the screens show for `COc1cccc(CNC(=O)[C@@H]2C[C@@H](O)CN2C2CCN(C(=O)c3ccccc3)CC2)c1`?
Pf Dd2 inh: inactive

Results for CCS(=O)(=O)Nc1ccc(C2(C(=O)NCC(C)C)CCCCC2)cc1 ?
Pf Dd2 inh: inactive

Results for CSc1ncc(C(=O)N2CCN(c3cc(C)ccc3C)CC2)c(C)n1 ?
Pf Dd2 inh: inactive

Results for Cn1cccc1C(=O)N1CCN(C(=O)c2nnn3c2COC(c2ccc(Cl)cc2)C3)CC1 (configuration not stated) ?
Pf Dd2 inh: inactive

What do the screens show for `O=C1NC(=NC2CCCC2)C2(CCN(CC3CC3)CC2)N1c1cc(F)cc(F)c1`?
Pf Dd2 inh: inactive

Results for Cc1noc(C)c1S(=O)(=O)N1CCC2(C1)C(=O)Nc1ccccc12 (configuration not stated) ?
Pf Dd2 inh: inactive

What do the screens show for `COc1ccc(CC(=O)N2CCC3(CC2)CC(O)CCO3)cc1Cl` (configuration not stated)?
Pf Dd2 inh: inactive

Results for CCNc1ncc(C(=O)N[C@H](c2cccs2)C2CC(O)C2)cn1 (some centres not stated) ?
Pf Dd2 inh: inactive

What do the screens show for `COCC(=O)N1CCn2c(nn(-c3ccc(F)cc3)c2=O)C1`?
Pf Dd2 inh: inactive

What do the screens show for `O=C1CCN(S(=O)(=O)c2ccccc2)CCCN(C(=O)Cc2cccc(F)c2)CCN1`?
Pf Dd2 inh: inactive

What do the screens show for `CC(C)(C)c1nnc2n1C(C(=O)N1CCN(c3ncccn3)CC1)CC2` (configuration not stated)?
Pf Dd2 inh: inactive

Results for COc1ccc(C(=O)NC2CCCN(c3cc(-c4ccccc4)[nH]n3)C2)cc1 (configuration not stated) ?
Pf Dd2 inh: inactive

How did COc1ccccc1CN1CCC2(CC1)CC(C(=O)O)N(C(C)=O)C2 (configuration not stated) do in these assays?
Pf Dd2 inh: inactive

How did CCc1ccc(S(=O)(=O)c2cn(CC(=O)Nc3cccc(C)c3)c3ccc(Cl)cc3c2=O)cc1 do in these assays?
Pf Dd2 inh: inactive

What do the screens show for `Cc1n[nH]c(C)c1CCc1nc2c3ccccc3nc(SCC(=O)Nc3ccc(F)cc3)n2n1`?
Pf Dd2 inh: 8.9µM

Results for COc1ncc(-c2ccc3ncn(-c4ccc(F)cc4F)c(=O)c3n2)cn1 ?
Pf Dd2 inh: inactive

Results for Cc1cc(C)cc(NC(=O)CN2C(=O)CSc3ccc(S(=O)(=O)N4CCCC4)cc32)c1 ?
Pf Dd2 inh: inactive

How did COc1ccc(N2CC(c3noc(-c4cccc(C)c4)n3)CC2=O)cc1 (configuration not stated) do in these assays?
Pf Dd2 inh: inactive

Results for O=C1NC(C(=O)N2CCc3ccccc3C2)Cn2cccc21 (configuration not stated) ?
Pf Dd2 inh: inactive

Results for O=C(NCCNc1cccnc1)C1CCC(=O)N(Cc2ccc(Cl)cc2)C1 (configuration not stated) ?
Pf Dd2 inh: inactive

How did Cc1ccc(-c2cn(C3CN(C(=O)C(C)CN4CCOCC4)C3)nn2)cc1 (configuration not stated) do in these assays?
Pf Dd2 inh: inactive

What do the screens show for `O=C1CC(c2ccccc2)N(Cc2ccncc2)CCCN(S(=O)(=O)c2cccc(F)c2)CCN1` (configuration not stated)?
Pf Dd2 inh: 0.5µM

How did COc1ccc(Nc2nc(-c3ccccc3F)nc3ccccc23)cc1OC do in these assays?
Pf Dd2 inh: inactive

What do the screens show for `COc1ccc(OCCn2cc(C(=O)c3ccco3)c3ccccc32)cc1`?
Pf Dd2 inh: 1µM

How did CCc1ccc(CSc2nc(-c3ccccc3OC)nc3c2Cc2c(CO)cnc(C)c2O3)cc1 do in these assays?
Pf Dd2 inh: 3.16µM

Results for Cc1ccc(Cl)cc1N1CCN(C(=O)c2cnn(C(C)(C)C)c2C2CCN(C(=O)OC(C)(C)C)CC2)CC1 ?
Pf Dd2 inh: 7.9µM

Results for O[C@H]1[C@H](NCc2ccccn2)[C@H]2CO[C@H](O2)[C@@H]1N1CCC(Cc2ccccc2)CC1 ?
Pf Dd2 inh: inactive

What do the screens show for `COC(=O)C(=O)N[C@H]1C[C@@H](Cc2cc(-c3ccccc3)on2)C1(C)C`?
Pf Dd2 inh: inactive

How did COc1cccc(CN2C(=O)C3(SCC(=O)N3c3ccc(C)c(Cl)c3)c3ccccc32)c1 (configuration not stated) do in these assays?
Pf Dd2 inh: inactive

How did COc1ccc(OCc2nc(C)c(CCO)c(=O)n2CC(=O)Nc2cc(OC)cc(OC)c2)cc1 do in these assays?
Pf Dd2 inh: inactive

How did CCOC(=O)N1CCc2c(sc3c2c(=O)n(-c2ccc(Cl)cc2)c(=O)n3CC(=O)c2ccc(F)cc2)C1 do in these assays?
Pf Dd2 inh: inactive

What do the screens show for `CN(C)C[C@@H]1CN(C2CCOCC2)C[C@H]1NS(=O)(=O)c1ccc(C#N)cc1`?
Pf Dd2 inh: inactive

How did COc1cccc(CN2CCC(C(Cc3ccccc3F)N(C)C(=O)c3cccs3)CC2)c1O (configuration not stated) do in these assays?
Pf Dd2 inh: inactive

Results for CNC(=O)N1C[C@@H](CN(C)C)[C@H](NC(=O)c2ccccc2OC(F)(F)F)C1 ?
Pf Dd2 inh: inactive

What do the screens show for `CCc1nc(-c2c3n(c(=O)n(CC(=O)Nc4ccc(C)cc4C)c2=O)CCCCC3)no1`?
Pf Dd2 inh: inactive

What do the screens show for `CN(Cc1cccnc1)C(=O)CCC[C@H]1NC[C@@H]2C[C@H]1CN(Cc1ccccc1)C2`?
Pf Dd2 inh: inactive

What do the screens show for `Cc1cc(-c2nc3ncccc3[nH]2)c(C)[nH]1`?
Pf Dd2 inh: 28µM!

How did CN(Cc1cn[nH]c1-c1ccc(F)cc1)C(=O)c1ccccc1C1CCNC1 (configuration not stated) do in these assays?
Pf Dd2 inh: inactive

How did COc1ccc(C2=NOC3(CCN(C(=O)c4ccccc4OC)C3)C2)cc1 (configuration not stated) do in these assays?
Pf Dd2 inh: inactive

What do the screens show for `CN(C)C[C@H]1O[C@H](Cc2cc(CN(C)Cc3ccccc3)on2)CC[C@@H]1O`?
Pf Dd2 inh: inactive

Results for COC1CCN(S(=O)(=O)N2CCCC(C)(c3ccccc3)C2)CC1 (configuration not stated) ?
Pf Dd2 inh: inactive
